# Source: PubChem
# In the library only some 3% were active in any assay of this set; here they are far more common.
# SENP8 block-1: inhibitors of human SENP8 protease | Q96LD8 | recombinant SENP8, Nedd8 substrate fluorescence | inhibition, % at 20 µM | 360,000 tested, 0.64% active | AID 602440; in the data active = inhibition mostly above about 40%, no sharp cut-off; inactive = mostly below about 27%
# Target sequence (Q96LD8 whole entry, looked up): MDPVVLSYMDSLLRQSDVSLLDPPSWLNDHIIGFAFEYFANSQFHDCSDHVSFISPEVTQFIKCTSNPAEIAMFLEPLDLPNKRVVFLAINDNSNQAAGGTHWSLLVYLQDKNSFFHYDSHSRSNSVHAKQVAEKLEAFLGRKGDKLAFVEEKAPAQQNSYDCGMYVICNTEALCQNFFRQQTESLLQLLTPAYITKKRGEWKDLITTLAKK
# SENP6 inh: blocks the human protease SENP6; Recombinant SENP6 catalytic domain, aminoluciferin luminescence; inhibition, % at 10 µM; Q9GZR1; AID 2599; 330,000 tested, 1.8% active;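 active = inhibition above about 50% at the single tested dose, limit read from the data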;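 note: plate controls were DMSO wells with enzyme for no effect and DMSO wells lacking enzyme for full effect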
# SENP8 block-2: blocks the human protease SENP8. Q96LD8. purified SENP8, Z-RLRGG-aminoluciferin cleavage, luminescence. inhibition, % at 10 µM. 330,000 tested, 1.2% active. AID 2540; in the data active = inhibition above about 50%
# SENP7 inh: inhibitors of human SENP7 protease; Q9BQF6; recombinant SENP7, Z-RLRGG-aminoluciferin luminescence, 40 min; inhibition, % at 5 µM; 330,000 tested, 1.5% active; AID 434973;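 active = inhibition above about 50% at the single test dose, limit read from the data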;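 note: plate controls were DMSO with enzyme for no effect and no enzyme buffer wells for full effect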
# PPC-1+TRAIL kill: compounds killing PPC-1 cancer cells with TRAIL present (potentiator screen, no TRAIL-free arm); PPC-1 cells + TRAIL, ATPLite viability luminescence; cell killing (% activity), % at 4 µM or 5 µM; 220,000 tested, 0.41% active;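 active = cell killing above 50% in the first pass at 4 µM, then a duplicate retest at 5 µM averaging 50% or more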;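 note: plate controls were cells with TRAIL plus DMSO for no effect and medium-only wells lacking cells for full effect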
# C8 TRAIL sens: caspase-8 TRAIL sensitization | NB7+C8 cells + TRAIL, ATPlite viability luminescence | inhibition (viability loss, TRAIL sensitization), % at 10 µM | 360,000 tested, 1% active | AID 624354;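 active = compounds causing at least 50% loss of cell viability in the single-dose screen, relative to plate controls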
# SENP8 conf: human SENP8 inhibition, confirmed; shares compounds with SENP7 inh; Recombinant SENP8, Z-RLRGG-aminoluciferin luminescence, 60 min; inhibition, % at 12.5 µM; 6,200 tested, 40% active; AID 488912;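 active = mean inhibition across replicates above about 50%, limit read from the data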
# SENP6 conf: confirmation of human SENP6 protease inhibitors; shares compounds with SENP7 inh; recombinant SENP6, Z-RLRGG-aminoluciferin luminescence; inhibition, % at 12.5 µM; 6,200 tested, 58% active; AID 488915
# SENP7 confirm: confirmation of human SENP7 protease inhibitors | shares compounds with SENP7 inh | recombinant SENP7, Z-RLRGG-aminoluciferin luminescence, 40 min | inhibition, % at 12.5 µM | 6,200 tested, 69% active | AID 488917
# Casp3 select: selectivity test for SENP inhibitors: human caspase-3 inhibition | shares compounds with SENP7 inh | purified caspase-3, Z-DEVD-aminoluciferin luminescence, 60 min | inhibition, % at 12.5 µM | 6,200 tested, 60% active | AID 488918;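 active = mean inhibition above about 50%, limit read from the data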;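 note: plate controls were enzyme with DMSO for no effect and wells without caspase-3 for full effect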
# Target sequence (P42574 28-227 limits assumed): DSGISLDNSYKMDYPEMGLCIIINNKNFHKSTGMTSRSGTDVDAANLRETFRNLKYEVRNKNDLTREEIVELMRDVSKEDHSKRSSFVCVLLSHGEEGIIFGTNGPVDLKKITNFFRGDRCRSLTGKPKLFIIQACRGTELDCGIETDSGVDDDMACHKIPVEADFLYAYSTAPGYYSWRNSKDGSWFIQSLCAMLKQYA
# SENP luc ctr: luminescence interference (SENP counter-screen) | AID 488919 | shares compounds with SENP7 inh | inhibition, % at 12.5 µM | 6,200 tested, 39% active | Pre-incubated SENP8/Z-RLRGG-aminoluciferin, luciferase luminescence interference;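 active = mean inhibition above about 50% when retested at one dose, limit read from the data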;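 note: plate controls were DMSO wells with completed reaction for no effect and substrate without enzyme for full effect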
# * hit, by the source's call; . = no result shown.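 Rule for the calls, unless noted: active = mean inhibition above about 50% in the one-dose retest (limit read from the data); inactive = the rest.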
SMILES,SENP8 block-1,SENP6 inh,SENP8 block-2,SENP7 inh,PPC-1+TRAIL kill,C8 TRAIL sens,SENP8 conf,SENP6 conf,SENP7 confirm,Casp3 select,SENP luc ctr
C=CCNC(=O)c1cc(Cl)cc(Cl)c1,8,-18,-4,-2,-4,1,.,.,.,.,.
O=C(CN1CCOCC1)Nc1ccccc1Sc1ccc(Cl)cc1,-2,-4,0,4,23,7,.,.,.,.,.
O=C(NNC(=O)c1ccccc1F)c1ccc(S(=O)(=O)N2CCCCC2)cc1,8,-11,5,7,.,4,.,.,.,.,.
Cc1ccc(/C=C/c2nnc(-c3cccc(C)c3)o2)cc1,-273,80*,68*,13,4,4,3,0,-2,-2,-3
O=C(CCN1C(=O)S/C(=C\c2ccc(F)cc2)C1=O)Nc1ccc(C(=O)O)c(O)c1,-7,82*,75*,60*,.,26,85*,80*,81*,44,79*
COC(=O)CC1(C(=O)OC)Nc2cc(Cl)c(Cl)cc2S(=O)(=O)N1O (centres undefined),6,.,.,.,.,1,.,.,.,.,.
O=C(N[C@H](C(=O)O)c1ccccc1)C1CCC(Cn2nnc3ccccc3c2=O)CC1 (some centres undefined),.,-13,-4,7,6,.,.,.,.,.,.
COc1ccc(NC(=O)c2c(C)nn(-c3ccccc3)c2Cl)cc1,28,-5,-15,-12,.,-3,.,.,.,.,.
COC(=O)C1=C(C)NC(C)=C(C(=O)OC)C1c1ccc2ccccc2n1,-484,-8,-9,-5,29,1,.,.,.,.,.
O=C(NCc1ccc2c(c1)OCO2)c1ccccc1,2,-2,-14,-7,-21,18,.,.,.,.,.
COc1ccc(C(=O)N=c2sccn2C)cc1,-117,14,-8,17,19,9,.,.,.,.,.
Cc1ccc(O)c(C(=O)c2cnn(-c3ccccc3)c2)c1,20,53*,18,40,22,2,4,47,20,32,13
CN(C)NC(=S)NC1(C)CCS(=O)(=O)C1 (centres undefined),11,-7,2,5,-4,0,.,.,.,.,.
O=C(O)c1cccc(NC(=O)c2cc(NC(=O)c3ccccc3)cc(NC(=O)c3ccccc3)c2)c1,0,90*,-2,10,.,-7,15,8,0,-5,-5
O=C(NCc1cccs1)c1cc(-c2ccc(O)cc2)on1,5,36,-9,4,16,-1,.,.,.,.,.
CC(C)CC(=O)Nc1ccc(S(=O)(=O)Nc2nccs2)cc1,3,10,11,-3,.,0,.,.,.,.,.
O=C(Nc1ccc2c(c1)OCO2)c1cccs1,0,65*,16,48,13,22,49,42,72*,74*,55*
O=C(Nc1sc2c(c1C(=O)O)CCC2)c1cccc(Cl)c1,-11,97*,95*,68*,.,0,96*,99*,102*,95*,98*
O=C(NNS(=O)(=O)c1cc(Cl)cc(Cl)c1)c1sccc1-n1cccc1,33,6,6,4,6,-8,.,.,.,.,.
Cc1ccc(C(=O)O/N=C(\N)Cc2ccc([N+](=O)[O-])cc2)c(Cl)c1,21,-7,2,7,0,-1,.,.,.,.,.
CN1CCc2c(sc(NC(=O)c3ccc4ccccc4c3)c2C(N)=O)C1,-315,62*,67*,68*,.,34,59*,61*,88*,61*,44
Cc1onc(-c2c(F)cccc2Cl)c1C(=O)Nc1cc(S(=O)(=O)N2CCCCC2)ccc1O,10,.,.,.,.,13,.,.,.,.,.
COc1cc(CN(CC2CCCO2)C(=O)c2cccs2)cc(OC)c1OC (centres undefined),14,12,-3,78*,.,-4,-5,-6,-8,2,6
